Data taken from PubChem BioAssay (NCI).
The panel holds about 79,000 compounds, 15% with a hit somewhere; the sample as a whole holds those more often. Unmarked numbers belong to inactive results. Active and inactive are the calls of the source. No stated cut-off is given here; in the data, active means growth inhibition above about 70%; inactive means the rest.

Columns and labels:
[1] = NCI Yeast Anticancer Drug Screen. Data for the rad50 strain (AID 155);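 further: 0% = growth of vehicle-only cultures of the same strain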; details: S. cerevisiae rad50 strain growth inhibition, active compounds read high
Outline: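 DNA repair mutant yeast, compound exposure, growth read-out; inhibition is taken relative to vehicle.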

[2] = NCI Yeast Anticancer Drug Screen. Data for the mec2-1 strain (AID 157); details: S. cerevisiae mec2-1 strain, active compounds read high
Outline: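 Compounds were applied to mec2-1 yeast cells. Their growth was then compared with that of vehicle-treated cultures to give growth inhibition.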

[3] = NCI Yeast Anticancer Drug Screen. Data for the sgs1 mgt1 strain (AID 161);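 further: 0% = growth of cultures given vehicle only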; details: S. cerevisiae sgs1 mgt1 strain, active compounds read high
Outline: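 This yeast growth screen uses a strain with defined DNA-repair lesions; compound-treated growth is compared with vehicle-treated growth.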

[4] = NCI Yeast Anticancer Drug Screen. Data for the cln2 rad14 strain (AID 165);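 further: 0% = growth equal to vehicle treated cultures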; details: S. cerevisiae cln2 rad14 strain, active compounds read high
Outline: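 Strain: cln2 rad14 yeast, altered in cell cycle control and DNA damage repair. Read-out: growth inhibition vs vehicle.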

[5] = NCI Yeast Anticancer Drug Screen. Data for the bub3 strain (AID 167); details: S. cerevisiae bub3 mutant strain, active compounds read high
Outline: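 In this screen, a yeast mutant lacking normal mitotic checkpoint function is challenged with compound. Relative growth versus vehicle gives the inhibition value.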

[6] = NCI Yeast Anticancer Drug Screen. Data for the mlh1 rad18 strain (AID 175); details: S. cerevisiae mlh1 rad18 strain growth inhibition, active compounds read high
Outline: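 A repair-deficient yeast strain is exposed to test compound, and growth is scored relative to vehicle-treated controls.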

[7] = at 5.0 µM (retest, dose inferred, filed as 0.5)
[8] = at 50.0 µM (retest, dose inferred, filed as 5.0)

Row | Compound | growth inhibition [1, 7] [%] | growth inhibition [1, 8] | growth inhibition ([1]; at 50.0 µM) | growth inhibition [2, 7] [%] | growth inhibition [2, 8] | growth inhibition ([2]; at 50.0 µM) | growth inhibition [3, 7] [%] | growth inhibition [3, 8] | growth inhibition ([3]; at 50.0 µM) | growth inhibition [4, 7] [%] | growth inhibition [4, 8] | growth inhibition ([4]; at 50.0 µM) | growth inhibition [5, 7] [%] | growth inhibition [5, 8] | growth inhibition ([5]; at 50.0 µM) | growth inhibition [6, 7] | growth inhibition [6, 8] | growth inhibition ([6]; at 50.0 µM)
1 | O=C(O)c1ccccc1-c1c2cc(I)c(=O)c(I)c-2oc2c(I)c(O)c(I)cc12 | 20 | 98% (active) | 98.9% (active) | 15 | 99% (active) | 99.5% (active) | 12 | 97% (active) | 99.2% (active) | 5 | 98% (active) | 99% (active) | 2 | 98% (active) | 98.9% (active) | 34% | 99% (active) | 98.8% (active)
2 | CC#CC#C/C=C1/C=CC(=O)O1 | 2 | 80% (active) | 27.4% | 3 | 66% | 33.5% | 1 | 62% | 42.2% | -1 | 26% | -16.8% | 3 | 59% | 13.5% | 0% | 84% (active) | 75% (active)
3 | CCCCCCCCNc1nc(Cl)nc2c1cnn2C | 2 | 40% | 0.3% | -1 | 59% | -17.9% | 3 | 68% | 24.2% | -4 | 62% | -10.6% | -5 | 80% (active) | 42.4% | 12% | 84% (active) | 45.5%
4 | Cc1ccc(S(=O)(=O)N2CCN(C)CC2)cc1 | -1 | 12% | 19.4% | -5 | 26% | 4.45% | 4 | 31% | 5.5% | 1 | 16% | -0.55% | 1 | 39% | 40.5% | 13% | 49% | 11.6%
5 | CCCCCCCCCCOC(=O)c1cc[n+](C)cc1 | -4 | -5% | 13.8% | 7 | 6% | 9.5% | -5 | 0% | -1.75% | -3 | -4% | 46.1% | -5 | -6% | -0.65% | -2% | -1% | -18.9%
6 | Oc1ccc(O)c2nc3ccccc3nc12 | 20 | 97% (active) | 50.8% | 3 | 97% (active) | 33.8% | 8 | 98% (active) | 24.1% | 2 | 98% (active) | -1.85% | 6 | 98% (active) | 68.2% | 24% | 97% (active) | 76.4% (active)
7 | COC1CC(OC(=O)c2ccccc2)C(OC(=O)c2ccccc2)C(C)O1 (stereo not given) | -5 | -4% | 9.1% | -2 | -2% | 6.1% | -2 | -1% | 7.75% | -4 | -12% | -16.4% | 44 | 64% | 83.9% (active) | -1% | 2% | 1.9%
8 | COc1ccc(NS(=O)(=O)c2ccc(N=Cc3c4ccccc4nc4cc(Cl)ccc34)cc2)nn1 | 23 | -9% | 94.2% (active) | 14 | -5% | 91.8% (active) | 17 | -8% | 95.6% (active) | 5 | -6% | 36.9% | 22 | -4% | 52.2% | 13% | -4% | 95.8% (active)
9 | CCS(=O)(=O)C(C(O)C(O)C(O)C(O)CO)S(=O)(=O)CC (stereo not given) | -3 | -6% | 16.2% | -2 | -6% | 8.95% | -2 | -2% | 7.25% | 0 | -10% | 43.5% | 0 | 4% | -2% | -4% | -10% | -7.05%
10 | C1=C(c2ccccc2)C(c2ccccc2)C(c2ccccc2)C/C1=N/OCCN1CCCC1 (stereo not given) | 30 | 99% (active) | 99% (active) | 55 | 99% (active) | 99.6% (active) | 17 | 100% (active) | 99.6% (active) | -9 | 98% (active) | 55.1% | 39 | 99% (active) | 99.2% (active) | 78% (active) | 99% (active) | 97.7% (active)
